PubChem BioAssay (Tox21)
“And” between values parts separate entries of the source, which are not always exact repeats. Equal values may be shown once. Results filed as inconclusive are left out. A call without a number means that no potency is given here. The source made the active and inactive calls. The call rests on the fitted dose curve; in most records, active means well fitted inhibition curve with a large enough effect in the repeat runs; inconclusive means weak or mixed curves, or effect the other way; inactive means no such curve, though single readings can be large or run the other way.

molecular target: Nuclear receptor subfamily 1 group I member 3 (Homo sapiens) (UniProt Q14994); test: qHTS assay to identify small molecule antagonists of the constitutive androstane receptor (CAR) signaling pathway (AID 1224838); conditions: HepG2-CYP2B6-hCAR luciferase, CITCO-stimulated, 24 h; series mostly up to 92.4 µM;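 further: HepG2 cells stably expressing hCAR with CYP2B6 luciferase reporter stimulated by CITCO; nearly all actives have a fitted effect of over 40% in size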
Description: U.S. Tox21 Program National Center for Advancing Translational Sciences [NCATS] NIH Chemical Genomics Center [NCGC] U.S. Environmental Protection Agency [EPA] National Institutes of Environmental Health Sciences [NIEHS] National Toxicology Program [NTP] U.S. Food and Drug Administration [FDA] Tox21 Assay Overview: The constitutive androstane receptor (CAR) is a nuclear receptor which regulates multiple drug metabolizing enzymes (DMEs) and transporters. Activating CAR will generally increase the transcription and subsequent translation of CYP2B6 and CYP3A4. These two DMEs represent about 50% of the drug metabolizing potential in the body. When CAR is deactivated, the metabolizing potential in the body will decrease, subsequently increasing the toxicity in the body or lowering the therapeutic potential of a pro-drug. Recently, there have also been studies performed indicating CARs role in energy metabolism and cancer therapy. Therefore, inhibiting CARs activity could have a potential effect on diabetes and cancer. Identifying environmental toxins and compounds which modulate CAR, through the use of the Tox21 10K compound collection, will be an important step in determining the toxicity and potential therapeutic effects these factors will have on the human body.
Tox21 Assay Protocol Summary: A double-stable (hCAR and CYP2B6-2.2kb) transfected cell line, derived from human hepatoma (HepG2) cells, was utilized for the duration of the quantitative high-throughput screens. The HepG2-CYP2B6-hCAR cells suspended in DMEM culture medium supplemented with 10% FBS, 5 ug/mL blasticidin, 0.5 mg/mL geneticin, 100 U/mL penicillin and 100 ug/mL streptomycin were dispensed at 2500 cells/4 uL/well in 1536-well white solid bottom plates using a Multidrop Combi. After the assay plates were incubated at 37 C/5% CO2 for 4 hrs, 23 nL of compounds at 15 concentrations (from 5-48 columns) or positive control (from 1 to 4 columns) were transferred to the assay plates using a Pintool station. One uL of CITCO, was added using a Flying Reagent Dispenser to generate a final concentration of 50 nM CITCO inside each well. After a 24 hr incubation period at 37 C/5% CO2, four uL of ONE-Glo reagent was added into the assay plates using a Flying Reagent Dispenser. After a 30 min incubation period at room temperature, the luminescence intensity in the assay plates was measured using a ViewLux plate reader.
Potency means the concentration at half of the fitted maximal effect.

Chain of Nuclear receptor subfamily 1 group I member 3 (Homo sapiens) (Q14994 whole entry, looked up): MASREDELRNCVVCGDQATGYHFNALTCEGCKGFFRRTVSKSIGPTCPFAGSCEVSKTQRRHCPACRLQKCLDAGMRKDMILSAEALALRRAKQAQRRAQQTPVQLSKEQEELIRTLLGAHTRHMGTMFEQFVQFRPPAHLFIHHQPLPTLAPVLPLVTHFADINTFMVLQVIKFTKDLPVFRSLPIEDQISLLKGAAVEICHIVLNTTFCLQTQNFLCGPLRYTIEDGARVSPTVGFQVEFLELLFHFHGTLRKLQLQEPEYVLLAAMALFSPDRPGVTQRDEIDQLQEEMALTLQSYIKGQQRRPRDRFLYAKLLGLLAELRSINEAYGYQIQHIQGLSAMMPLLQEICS

Row | Compound | Potency
1 | CNC(=O)Oc1cccc2c1OC(C)(C)O2 | inactive
2 | C=C(C)[C@H]1Cc2c(ccc3c2O[C@@H]2COc4cc(OC)c(OC)cc4[C@@H]2C3=O)O1 | 3.48 µM (active) and 19.3 µM (active) and 3.35 µM (active)
3 | O=[N+]([O-])c1c(Cl)c(Cl)c(Cl)c(Cl)c1Cl | inactive
4 | CCOC(=O)C(C)OC(=O)c1cc(Oc2ccc(C(F)(F)F)cc2Cl)ccc1[N+](=O)[O-] (stereo not given) | inactive
5 | CCCCCCCCC(=O)NCc1ccc(O)c(OC)c1 | inactive
6 | CC(O)CCO (stereo not given) | inactive
7 | c1ccc(P(c2ccccc2)c2ccccc2)cc1 | inactive
8 | Nc1cccnc1 | inactive
9 | CC1(C)C(C=C(Cl)Cl)C1C(=O)OC(C#N)c1cccc(Oc2ccccc2)c1 (stereo not given) | inactive
10 | CCCCC(CC)COC(=O)Cl (stereo not given) | inactive
11 | CC(C)=CC1C(C(=O)OCc2coc(Cc3ccccc3)c2)C1(C)C (stereo not given) | inactive
12 | O=C(NC(=O)c1c(F)cccc1F)Nc1ccc(Cl)cc1 | inactive
13 | Oc1c(Cl)c(Cl)c(Cl)c(Cl)c1Cl | inactive
14 | CCOc1cc(C=O)ccc1O | inactive
15 | CCC(C)c1ccc(O)cc1 (stereo not given) | inactive
16 | CCC(=O)O[C@H]1CC[C@H]2[C@@H]3CCC4=CC(=O)CC[C@]4(C)[C@H]3CC[C@]12C | inactive
17 | COc1ccc(C=O)cc1 | inactive
18 | C=CC(=O)OCCO | inactive
19 | CCc1cccc(CC)c1N(COC)C(=O)CCl | inactive
20 | C=CCN(CC=C)C(=O)C(Cl)Cl | inactive

Row | Compound | Potency
21 | CCCCNC(=O)n1c(NC(=O)OC)nc2ccccc21 | inactive
22 | CC(C)(C)c1ccccc1O | inactive
23 | COP(=S)(OC)Oc1ccc([N+](=O)[O-])cc1 | inactive
24 | O=c1oc2ccccc2c(O)c1C(CC(O)c1ccc(-c2ccc(Br)cc2)cc1)c1ccccc1 (stereo not given) | inactive
25 | CC(C)Oc1cc(-n2nc(C(C)(C)C)oc2=O)c(Cl)cc1Cl | inactive
26 | Nc1ccc(-c2ccccc2)cc1 | inactive
27 | C=CCc1ccc2c(c1)OCO2 | inactive
28 | CCCCCc1cc(O)cc(O)c1 | inactive
29 | Cc1cccc(N)c1N | inactive
30 | O=P(O)(O)CCCl | inactive
31 | C#C[C@]1(O)CC[C@H]2[C@@H]3CCC4=CC(=O)CC[C@]4(C)[C@H]3CC[C@@]21C | inactive
32 | CCCCC(CC)COC(=O)c1ccc(C(=O)OCC(CC)CCCC)c(C(=O)OCC(CC)CCCC)c1 (stereo not given) | inactive
33 | CCC(C)(c1ccc(O)cc1)c1ccc(O)cc1 | inactive
34 | CCCCOCCOP(=O)(OCCOCCCC)OCCOCCCC | inactive
35 | CCCCN(CC)c1c([N+](=O)[O-])cc(C(F)(F)F)cc1[N+](=O)[O-] | inactive
36 | NNC(N)=S | 63.5 µM (active)
37 | Cc1ccc(N)c(N)c1 | inactive
38 | C[C@]12CCC(=O)C(O)=C1CC[C@@H]1[C@@H]2CC[C@]2(C)C(=O)CC[C@@H]12 | inactive
39 | C1=Cc2cccc3cccc1c23 | inactive
40 | N#Cc1cc(Br)c(O)c(Br)c1 | inactive
